The whole screen tested about 69,000 compounds, of which about 2,600 (3.8%) were called active. Rule as the data show it: active = activity change below about -70% (passing the limit was not always enough); inconclusive = no clear call, values can overlap the other calls. For the sample, actives were picked, then their nearest neighbours and some compounds at random.

The experiment in a line: inhibitors of Toxoplasma growth in IFN-γ-primed hosts – cell-based, primary screen (AID 1259416).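 Also: host cells are HeLa cells infected with Toxoplasma gondii.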 The settings on record: Toxoplasma gondii growth in IFN-gamma-treated host cells; active compounds read low; concentration not given here.
As to `COc1ccc(S(=O)(=O)N2CCOCC2)cc1NC(=O)COc1ccccc1`, the activity change, negative = inhibition is -52.6% (inactive). With `CN(C)c1ncnc2c1CCN(C(=O)c1ccnnc1)CC2` the figure was -0.9% (inactive).

Take `Fc1ccc(Cl)cc1-c1nc(Nc2ccncc2)c2nccnc2n1`: the activity change, negative = inhibition is -81% (active).

As for `CC(=O)Nc1ccccc1OC(=O)N1CCOCC1`, the activity change, negative = inhibition is 0.117% (inactive). With `COc1ccc(-c2cccc(-c3nnc(C)s3)c2)c(OC)c1` the figure was -81.9% (active).

`CN1CCC(NCCN(C)S(C)(=O)=O)CC1`: the activity change, negative = inhibition was 12.1% (inactive). Take `Cc1ncc(C(=O)O)c(-c2ccccc2)n1`: the activity change, negative = inhibition was 0.375% (inactive). To `COC(=O)c1ccc(-c2noc(-c3c(O)c4ccccc4[nH]c3=O)n2)cc1` belongs 21.8% (inactive); to `COc1cccc(-n2c(=O)c(C(=O)Nc3ccccc3F)c(O)c3cccnc32)c1`, 40% (inactive). With `Cc1cccc(CNC(=O)c2nc(Nc3cccc(C)c3)c3ccccc3n2)c1` the figure was -89.5% (active). For `O=C(O)CC1CCC(c2ccc(-c3ccc(Nc4ccc(C(F)(F)F)nc4)cn3)cc2)CC1` (stereo not given), the activity change, negative = inhibition is -61.2% (inactive).

Turning to `CCOc1ccc(-c2nc3c(s2)CN(S(=O)(=O)c2cccc(C)c2)CC3)cc1`, the activity change, negative = inhibition is 4.52% (inactive). In the case of `CCCCc1ccc(S(N)(=O)=O)cc1`, the activity change, negative = inhibition is -51.9% (inactive).

On to `Cn1cc(CN2CCc3ncnc(-c4ccccc4)c3CC2)cn1`, for which the activity change, negative = inhibition is -8.43% (inactive). With `CC1=NOC(C)(CNC(=O)c2csc(-c3cccs3)n2)C1` (stereo not given) the figure was -3.52% (inactive); with `O=C(NC1CC1)C1CN(Cc2cnc(NCc3ccccc3)nc2)CCN1` (stereo not given), -0.724% (inactive); with `Cc1c(C(=O)N2CCCCC2)oc2ccc3c(c12)C(=O)CC1(CCCCCC1)O3`, -112% (active). With `CN(C)C(=O)c1cccc(-c2ccccc2[C@@H]2[C@@H](CO)N(C(=O)C3CCCCC3)[C@H]2C#N)c1` the figure was -9.68% (inactive); with `CC(=O)N1CC(=O)N(c2cnn(C)c2)CC12CCN(C(=O)c1cnc(C)cn1)C2` (stereo not given), 8.89% (inactive). With `C=CCn1cc(-c2c(-c3ccccc3)ncn2CCc2ccccn2)cn1` the figure was -1.4% (inactive); with `CC(C)(C)CC(=O)OCC(=O)[C@@]1(O)CCC2C3CCC4=CC(=O)C=C[C@]4(C)C3[C@@H](O)C[C@@]21C` (stereo not given in full), 6.39% (inactive).

Take `COc1ccc(CCCOC(Cn2ccnc2)c2ccc(OC)cc2)cc1` (stereo not given): the activity change, negative = inhibition is -83.3% (active). As for `Cc1ccsc1-c1cn(CC2(Cn3ccnc3C)CC2)nn1`, the activity change, negative = inhibition is 8.54% (inactive). To `COc1ccc(-c2cc(C)cnc2-n2cnnc2)cn1` belongs 4.46% (inactive). With `C[C@@H]1CN([C@@H](C)CO)C(=O)c2cc(NS(C)(=O)=O)ccc2O[C@@H]1CN(C)C` the figure was -0.62% (inactive).
